{"source": "PubChem BioAssay (NCATS)", "note": "“And” between values parts separate entries of the source, which are not always exact repeats. Identical values can stand only once. Inconclusive results are not listed. Where a call stands in place of a potency, no number is given. Where a structure was tested more than once in an assay, its records may differ in their call. The source made the active and inactive calls. Calls come from the whole dose curve; as a rule, active = well fitted curve in the direction sought with a large enough effect; inconclusive = small, poorly fitted or top-dose-only effect, or another doubt; inactive = no such curve, though single readings can be large; an effect the other way counts as inactive or inconclusive. Note: nearly all actives have a fitted effect of over 70% in size. Potency is the fitted concentration of half-maximal effect."}
{"test": "Primary qHTS for inhibitors of nuclear receptor binding SET domain protein 2 (NSD2) in an isogenic RCH-ACV NSD2 p.E1099K mutant (9B) (AID 1645876)", "details": "RCH-ACV NSD2 E1099K (9B) viability, CellTiter-Glo, 72 h; series mostly up to 44.9 µM"}
{"smiles": "O=C(CCCl)NCCc1ccccc1", "Potency": "inactive"}
{"smiles": "Cc1ccc(O)cc1", "Potency": "inactive"}
{"smiles": "CCN1C(=O)c2ccccc2C1Nc1ccc(OCCN2CCCCC2)cc1", "note": "(centres undefined)", "Potency": "inactive"}
{"smiles": "Nc1ccc2cc3ccc(N)cc3nc2c1", "Potency": "2.37 µM (active)"}
{"smiles": "CCCCCCCCCCCCCCCC[N+](C)(C)Cc1ccccc1", "Potency": "0.75 µM (active)"}
{"smiles": "CCOC(=O)C(=O)c1csc(NC=O)n1", "Potency": "inactive"}
{"smiles": "CC(C)N(CCC(=O)c1ccc2ccccc2c1)Cc1ccccc1", "Potency": "6.61 µM (active) and 8.2 µM (active)"}
{"smiles": "CC(C)C(=O)OCc1cccc(OC(=O)[C@@H]2N3C(=O)[C@@H](NC(=O)Cc4ccccc4)[C@H]3SC2(C)C)c1", "Potency": "inactive"}
{"smiles": "CC(=O)/C=C/C=C1/C2CCC(C2)C1(C)C", "note": "(centres undefined)", "Potency": "inactive"}
{"smiles": "C=CC[N+]1([C@H]2C[C@H]3[C@@H]4CC[C@H]5C[C@H](OC(C)=O)[C@@H](N6CCCCC6)C[C@]5(C)[C@H]4CC[C@]3(C)[C@H]2OC(=O)CC)CCCCC1", "Potency": "inactive"}
{"smiles": "O=C1NC2CCCCN2C12CCN(CCCN1c3ccccc3CCc3ccc(Cl)cc31)CC2", "note": "(centres undefined)", "Potency": "18.3 µM (active)"}
{"smiles": "C=C(C)C(=O)OCC(O)CO", "note": "(centres undefined)", "Potency": "inactive"}
{"smiles": "COc1c(C)c2c(c(O)c1C/C=C(\\C)CCC(=O)OCCN1CCOCC1)C(=O)OC2", "Potency": "473 nM (active) and 525 nM (active)"}
{"smiles": "O=[N+]([O-])c1ccc(-c2nc(-c3ccc(F)cc3)c(-c3ccncc3)[nH]2)cc1", "Potency": "inactive and 18.4 µM (active)"}
{"smiles": "COC(=O)[C@H]1[C@H]2C[C@@H]3c4[nH]c5cc(OC)ccc5c4CCN3C[C@H]2C[C@@H](OC(=O)/C=C/c2ccc(O)c(OC)c2)[C@@H]1OC", "Potency": "4.73 µM (active)"}
{"smiles": "CCC(=O)O[C@H]1[C@H](O[C@@H]2[C@@H](C)[C@H](O[C@H]3C[C@@](C)(OC)[C@@H](O)[C@H](C)O3)[C@@H](C)C(=O)O[C@H](CC)[C@@](C)(O)[C@H](O)[C@@H](C)C(=O)[C@H](C)C[C@@]2(C)O)O[C@H](C)C[C@@H]1N(C)C", "Potency": "inactive"}
{"smiles": "OCCc1ccccc1", "Potency": "inactive"}
{"smiles": "CCCCCCCCCCCCCCCC[n+]1ccccc1", "Potency": "0.376 µM (active)"}
{"smiles": "CC(=O)OC[C@H]1O[C@@H](OC(C)=O)[C@H](OC(C)=O)[C@@H]1OC(C)=O", "Potency": "inactive"}
{"smiles": "O=C(Nc1ccc(S(=O)(=O)N2CCOCC2)cc1)c1cc(Cl)ccc1NS(=O)(=O)c1ccc(Cl)s1", "Potency": "inactive"}
{"smiles": "O=C1NC(c2cccc([N+](=O)[O-])c2)=CCN1c1ccccc1O", "Potency": "inactive"}
{"smiles": "COc1ccccc1N1CCN(CCN2C(=O)CC3(CCCC3)CC2=O)CC1", "Potency": "inactive"}
{"smiles": "O=C(COCCOCCOCC(=O)Nc1c(I)cc(I)c(C(=O)O)c1I)Nc1c(I)cc(I)c(C(=O)O)c1I", "Potency": "inactive"}
{"smiles": "Nc1c2ccccc2nc2ccccc12", "Potency": "3.76 µM (active)"}
{"smiles": "CN1C(=O)c2ccccc2C1=O", "Potency": "inactive"}
{"smiles": "COC(=O)C1=C(C)NC(COC(N)=O)=C(C(=O)OC(C)C)C1c1cccc(Cl)c1Cl", "note": "(centres undefined)", "Potency": "18.8 µM (active)"}
{"smiles": "CC(C)=CCNc1ncnc2c1ncn2[C@@H]1O[C@H](CO)[C@@H](O)[C@H]1O", "Potency": "1.68 µM (active)"}
{"smiles": "C/C=C(/C(=C/C)c1ccc(OC(C)=O)cc1)c1ccc(OC(C)=O)cc1", "Potency": "5.31 µM (active)"}
{"smiles": "CCOc1ccccc1OCC1CNCCO1", "note": "(centres undefined)", "Potency": "inactive"}
{"smiles": "C#Cc1ccc(-c2ccccc2F)cc1", "Potency": "inactive"}
{"smiles": "N[C@@H](Cn1ccc(=O)c(O)c1)C(=O)O", "activity change, negative = viability loss": "-1.02% [at 4.96 µM] (inactive)"}
{"smiles": "O=C1CC[C@H](C(=O)N2CCCCC2)N1", "Potency": "inactive"}
{"smiles": "CO[C@@]1(NC(=O)CSC[C@@H](N)C(=O)O)C(=O)N2C(C(=O)O)=C(CSc3nnnn3C)CS[C@@H]21", "Potency": "inactive"}
{"smiles": "Nc1cccc2c(N)cccc12", "Potency": "24.3 µM (active)"}
{"smiles": "Cc1cccc(C)c1NC(=O)c1ccc(N)cc1", "Potency": "inactive"}
{"smiles": "O=C(O)CCCC[C@@H]1SC[C@@H]2NC(=O)N[C@@H]21", "Potency": "inactive"}
{"smiles": "Nc1c(NC/C=C\\COc2cc(CN3CCCCC3)ccn2)c(=O)c1=O", "Potency": "inactive"}
{"test": "Primary qHTS for inhibitors of nuclear receptor binding SET domain protein 2 (NSD2) in an RCH-ACV wild type WT cells (2C) (AID 1645877)", "details": "RCH-ACV NSD2 WT (2C) viability, CellTiter-Glo, 72 h; series mostly up to 44.9 µM"}
{"smiles": "O=C(CCCl)NCCc1ccccc1", "Potency": "inactive"}
{"smiles": "Cc1ccc(O)cc1", "Potency": "inactive"}
{"smiles": "CCN1C(=O)c2ccccc2C1Nc1ccc(OCCN2CCCCC2)cc1", "note": "(centres undefined)", "Potency": "inactive"}
{"smiles": "Nc1ccc2cc3ccc(N)cc3nc2c1", "Potency": "1.68 µM (active)"}
{"smiles": "CCCCCCCCCCCCCCCC[N+](C)(C)Cc1ccccc1", "Potency": "0.668 µM (active)"}
{"smiles": "CCOC(=O)C(=O)c1csc(NC=O)n1", "Potency": "inactive"}
{"smiles": "CC(C)N(CCC(=O)c1ccc2ccccc2c1)Cc1ccccc1", "Potency": "5.25 µM (active) and 11.6 µM (active)"}
{"smiles": "CC(C)C(=O)OCc1cccc(OC(=O)[C@@H]2N3C(=O)[C@@H](NC(=O)Cc4ccccc4)[C@H]3SC2(C)C)c1", "Potency": "inactive"}
{"smiles": "CC(=O)/C=C/C=C1/C2CCC(C2)C1(C)C", "note": "(centres undefined)", "Potency": "inactive"}
{"smiles": "C=CC[N+]1([C@H]2C[C@H]3[C@@H]4CC[C@H]5C[C@H](OC(C)=O)[C@@H](N6CCCCC6)C[C@]5(C)[C@H]4CC[C@]3(C)[C@H]2OC(=O)CC)CCCCC1", "Potency": "inactive"}
{"smiles": "O=C1NC2CCCCN2C12CCN(CCCN1c3ccccc3CCc3ccc(Cl)cc31)CC2", "note": "(centres undefined)", "Potency": "21.1 µM (active)"}
{"smiles": "C=C(C)C(=O)OCC(O)CO", "note": "(centres undefined)", "Potency": "inactive"}
{"smiles": "COc1c(C)c2c(c(O)c1C/C=C(\\C)CCC(=O)OCCN1CCOCC1)C(=O)OC2", "Potency": "0.376 µM (active)"}
{"smiles": "O=[N+]([O-])c1ccc(-c2nc(-c3ccc(F)cc3)c(-c3ccncc3)[nH]2)cc1", "Potency": "inactive and 23.1 µM (active)"}
{"smiles": "COC(=O)[C@H]1[C@H]2C[C@@H]3c4[nH]c5cc(OC)ccc5c4CCN3C[C@H]2C[C@@H](OC(=O)/C=C/c2ccc(O)c(OC)c2)[C@@H]1OC", "Potency": "4.73 µM (active)"}
{"smiles": "CCC(=O)O[C@H]1[C@H](O[C@@H]2[C@@H](C)[C@H](O[C@H]3C[C@@](C)(OC)[C@@H](O)[C@H](C)O3)[C@@H](C)C(=O)O[C@H](CC)[C@@](C)(O)[C@H](O)[C@@H](C)C(=O)[C@H](C)C[C@@]2(C)O)O[C@H](C)C[C@@H]1N(C)C", "Potency": "inactive"}
{"smiles": "OCCc1ccccc1", "Potency": "inactive"}
{"smiles": "CCCCCCCCCCCCCCCC[n+]1ccccc1", "Potency": "0.335 µM (active)"}
{"smiles": "CC(=O)OC[C@H]1O[C@@H](OC(C)=O)[C@H](OC(C)=O)[C@@H]1OC(C)=O", "Potency": "inactive"}
{"smiles": "O=C(Nc1ccc(S(=O)(=O)N2CCOCC2)cc1)c1cc(Cl)ccc1NS(=O)(=O)c1ccc(Cl)s1", "Potency": "inactive"}
{"smiles": "O=C1NC(c2cccc([N+](=O)[O-])c2)=CCN1c1ccccc1O", "Potency": "inactive"}
{"smiles": "COc1ccccc1N1CCN(CCN2C(=O)CC3(CCCC3)CC2=O)CC1", "Potency": "inactive"}
{"smiles": "O=C(COCCOCCOCC(=O)Nc1c(I)cc(I)c(C(=O)O)c1I)Nc1c(I)cc(I)c(C(=O)O)c1I", "Potency": "inactive"}
{"smiles": "Nc1c2ccccc2nc2ccccc12", "Potency": "4.22 µM (active)"}
{"smiles": "CN1C(=O)c2ccccc2C1=O", "Potency": "inactive"}
{"smiles": "COC(=O)C1=C(C)NC(COC(N)=O)=C(C(=O)OC(C)C)C1c1cccc(Cl)c1Cl", "note": "(centres undefined)", "Potency": "11.9 µM (active)"}
{"smiles": "CC(C)=CCNc1ncnc2c1ncn2[C@@H]1O[C@H](CO)[C@@H](O)[C@H]1O", "Potency": "1.06 µM (active)"}
{"smiles": "C/C=C(/C(=C/C)c1ccc(OC(C)=O)cc1)c1ccc(OC(C)=O)cc1", "Potency": "3.76 µM (active)"}
{"smiles": "CCOc1ccccc1OCC1CNCCO1", "note": "(centres undefined)", "Potency": "inactive"}
{"smiles": "C#Cc1ccc(-c2ccccc2F)cc1", "Potency": "inactive"}
{"smiles": "N[C@@H](Cn1ccc(=O)c(O)c1)C(=O)O", "activity change, negative = cell killing": "-0.615% [at 4.96 µM] (inactive)"}
{"smiles": "O=C1CC[C@H](C(=O)N2CCCCC2)N1", "Potency": "inactive"}
{"smiles": "CO[C@@]1(NC(=O)CSC[C@@H](N)C(=O)O)C(=O)N2C(C(=O)O)=C(CSc3nnnn3C)CS[C@@H]21", "Potency": "inactive"}
{"smiles": "Nc1cccc2c(N)cccc12", "Potency": "3.86 µM (active)"}
{"smiles": "Cc1cccc(C)c1NC(=O)c1ccc(N)cc1", "Potency": "inactive"}
{"smiles": "O=C(O)CCCC[C@@H]1SC[C@@H]2NC(=O)N[C@@H]21", "Potency": "inactive"}
{"smiles": "Nc1c(NC/C=C\\COc2cc(CN3CCCCC3)ccn2)c(=O)c1=O", "Potency": "inactive"}
